Most compounds without a hit are left out; they make up all but 2.9% or so of the library.
A549 viability = A549 cytotoxicity, counter-screen for Nrf2 inhibitors | A549 ARE-Fluc cells, CellTiter-Fluor viability, 18-24 h | Potency, µM (top dose mostly 46 µM), actives largely listed as inhibitors | hit rate 0.16% among 390,000
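A549 ARE-Fluc cells in 5% FBS OPTI-MEM, 5000 cells/well, rested 2 h then exposed to compounds in concentration-response for 18-24 h at 37 °C. Viability by CellTiter-Fluor fluorescence (Ex 405/Em 525) after 30 min; luciferase luminescence (BugLite, 15 min, RT) read afterwards.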
ATXN viability = reduces viability in counter-screen for ATXN expression inhibitors; S2 cells (HEK-293 line with an ATXN2-luciferase reporter) viability, CellTiter-Fluor protease fluorescence, 24 h; hit rate 0.49% among 400,000; Potency, µM (doses to about 56.7 µM), usual class: cytotoxic; also: nearly all actives have a fitted effect of over 40% in size
Nrf2 activator = activators of Nrf2 (ARE) signaling; Potency, µM (top dose mostly 46.1 µM), most hits filed as activators; hit rate 0.31% among 410,000; AREc32 ARE-luciferase reporter (MCF7-derived line), luminescence, 24 h; AID 624171; also: nearly all actives have a fitted effect of over 65% in size
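Luminescent ARE reporter assay in AREc32_Fluc cells: overnight plating at 37 deg C, 24 hr compound incubation, Steady-Glo added, 30 min RT before reading.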
ATXN2 expr inh = reduces ATXN2 reporter expression in HEK-293 cells; HEK-293 ATXN2-luciferase reporter, luminescence, 24 h; Potency, µM (titrated, usually from 57 µM), most hits filed as inhibitors; hit rate 0.72% among 360,000; also: nearly all actives have a fitted effect of over 55% in size
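qHTS (up to 57 uM final) was run with 24 h compound exposure of reporter cells at 37 °C. Each well was multiplexed: SteadyGlo luminescence measured ATXN2-luciferase expression after a fluorogenic Gly-Phe-AFC viability readout (25 uM final).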
Nrf2 inh = inhibitors of Nrf2 signaling. A549 ARE-Fluc reporter, luciferase luminescence, 18-24 h. Potency, µM (top dose mostly 46 µM), most hits filed as inhibitors. hit rate 2.1% among 360,000. AID 504444; also: nearly all actives have a fitted effect of over 60% in size
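A549 ARE_Fluc cells (5000/well, 5% FBS OPTI-MEM) pre-incubated 2 h, then treated with compounds 18-24 h at 37C/5% CO2 in concentration-response. CellTiter-Fluor viability read first; BugLite luciferase luminescence after 15 min at room temperature gives Nrf2 activity.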
A number is an active result; . = inactive; ? = inconclusive; / = no result shown; ! = a repeat was not active; [ ] = dose if it differs, or a comment. Calls follow the shape of the dose curve; as a rule, active = well fitted curve in the direction sought with a large enough effect; inconclusive = small, poorly fitted or top-dose-only effect, or another doubt; inactive = no such curve, though single readings can be large; an effect the other way counts as inactive or inconclusive.

SMILES	A549 viability	ATXN viability	Nrf2 activator	ATXN2 expr inh	Nrf2 inh
Clc1ccccc1NN=Cc1ccccn1	/	.	7.1µM	/	/
Cc1oc(-c2ccccc2F)nc1CS(=O)(=O)CC(=O)N1CCN(c2ccc(Cl)cc2)CC1	?	.	.	?	5.8µM
O=S(=O)(NCC1CCCO1)c1ccc(-c2ccc(S(=O)(=O)NCC3CCCO3)cc2)cc1 (configuration not stated)	.	.	.	?	1.3µM
COc1ccc(CCNC(=O)c2nc(-c3cccs3)no2)cc1OC	.	.	.	.[11.3 µM]	21µM
Cc1cccc(C(O)c2ncc(-c3ccc(Cl)cc3)[nH]2)c1C (configuration not stated)	/	22µM	.	.	/
COc1ccc(CN(C)CC(=O)Nc2cc3oc4ccccc4c3cc2OC)c(OC)c1	.	.	.	.	.
CCN1CCN(Cc2ccc(NC(=O)c3ccc(C)c(NC(=O)c4c[nH]c5cc(C(F)(F)F)ccc5c4=O)c3)cc2C(F)(F)F)CC1	?	7.08µM	.	3.98µM!	?
CCOC(=O)N1CCN(c2nc(CN3CCCCC3CCO)nc3c(C)cccc23)CC1 (configuration not stated)	/	.	/	/	/
O=c1c2ccccc2nc(/C=C/c2cccc3ccccc23)n1-c1ccc(F)cc1F	.	/	.	/	/
Nc1ccc(C(=O)NN2C(=O)[C@H](Cl)C2c2ccc(Cl)cc2)cc1 (some centres not stated)	.	13µM	.	?	.
Cc1cc(-c2ccnc(-n3ncc(C(=O)NCCc4cccnc4)c3C)n2)c(C)s1	/	.	/	/	/
CCc1ccc2[nH]c3nc(SCC(=O)NNC(=O)c4ccc(C(C)(C)C)cc4)nnc3c2c1	12µM	?	.	?	?
Clc1ccc(CNc2ncnc3[nH]ncc23)c(Cl)c1	.	.	.	.	23µM
O=C(/C=C/c1ccco1)OCc1nnc(-c2ccc(Cl)cc2)o1	.	.	14µM	.	?
COc1ccccc1NC(=O)C1CCC(CNS(=O)(=O)c2ccc3c(c2)CC(C)N3C(C)=O)CC1 (configuration not stated)	.	/	.	/	18.4µM
Oc1c(N=Nc2ccccc2)sc2ccccc12	.	.	2.8µM	/	.
COc1ccc(CNC(=O)c2c(N)n(CCCN3CCOCC3)c3nc4ccccc4nc23)cc1	/	.	.	?	16µM
O=C1c2ccccc2C(=O)N1CCC#C/C=C1\c2ccccc2C(=O)N1c1ccccc1	/	28.2µM	.	.	/
COc1ccc(CN(C)C(=O)CCC(=O)N2CCN(S(=O)(=O)c3ccc(Cl)cc3)CC2)c(OC)c1	.	?	.	.	12µM
Cc1ccc([C@H]2N[C@]3(CCCN(Cc4ccc(C(F)(F)F)cc4)C3=O)[C@H]3C(=O)N(C)C(=O)[C@@H]23)cc1	/	.	.	.	/
Cc1cccc(C(=O)N2CCC(=O)N([C@H](COCc3cccc(C(F)(F)F)c3)Cc3ccccc3)CC2)c1	/	32µM	.	?	/
Cc1cc(=O)c2c(O)c3c(O)cc(=O)c4c3c3c(cc(O)c1c23)C(C)(C)C=4O	/	.	/	27.3µM!	/
COc1ccc(/C=N/NS(=O)(=O)c2ccc(C)cc2)cc1OC(=O)c1ccccc1	.	.	.	.	/
COc1ccccc1Nc1cc2ccccc2c(=O)[nH]1	?	/	/	/	.
COC(=O)c1ccc(NC(=O)c2cccc(N3C(=O)C4C5C=CC(C6CC56)C4C3=O)c2)cc1 (configuration not stated)	?	/	.	?	20.6µM
SMILES	A549 viability	ATXN viability	Nrf2 activator	ATXN2 expr inh	Nrf2 inh
COCCN(Cc1ccc(C)c(Br)c1)S(=O)(=O)c1ccc2[nH]c(=O)ccc2c1	.	.	.	.	/
CC(C)(C)OC(=O)NCc1nnc(C(C(=O)OCc2ccccc2)c2ccccc2)s1 (configuration not stated)	.	/	/	/	.
N#Cc1nc(NCC2CC2)nc(Nc2ccccc2)n1	.	/	/	/	.
Cn1c(=O)c2c(nc(NCCc3ccccc3)n2Cc2ccc(F)cc2)n(C)c1=O	.	?	.	?	?
COc1cccc(-n2c(C)nc3c(cnn3-c3ccc(C)c(C)c3)c2=O)c1	.	.	.	.	.
N#C/C(=C\c1ccc([N+](=O)[O-])cc1)c1nc(C2CC2)cs1	.	.	.	.	.
COc1ccc(/C(C)=N/NC2=NCCN2)cc1Cl	.	?	.	.	.
Cc1cc(C)c(NC(=O)Cn2c(=O)n(Cc3ccc(C(=O)NCc4ccc5c(c4)OCO5)cc3)c(=O)c3ccccc32)c(C)c1	.	/	.	/	15µM
COc1ccc(CCNC(=O)c2c(C)nn(-c3ccc(F)cc3)c2-n2cccc2)cc1OC	.	?	.	.	.
COc1ccccc1NC(=O)C1CCN(S(=O)(=O)c2ccc3c(c2)CC(C)N3C(C)=O)CC1 (configuration not stated)	.	.	.	.	?
O=C(Nc1cccc(-c2nnc(-c3ccco3)o2)c1)C(c1ccccc1)c1ccccc1	.	.	.	.	20.6µM
COc1ccccc1CCNC(=O)c1nc(-c2cccs2)no1	.	.	.	.	?
Cc1nn(CC(=O)Nc2ccc(OC(F)(F)F)cc2)c(=O)c2c(C)n(-c3ccc(Cl)cc3)nc12	.	/	.	/	/
CCCS(=O)(=O)NCc1c(C)ncc2c1CCN(C(=O)c1cccc(Cl)c1F)C2	/	.	/	/	/
C1=C(CCNc2ncnc3c2[nH]c2ccccc23)CCCC1	.	14µM	.	?	5.2µM
O=C(Nc1nnc(-c2ccc3c(c2)OCCO3)o1)c1ccc(Cc2ccccc2)cc1	.	25.1µM	.	?	?
COCc1c(C(=O)N2CCN(C)CC2)cnn1-c1ncc2c(n1)-c1ccccc1CCC2	/	.	/	/	/
Clc1cccc(N2CCN(c3ncnc4c3nc3n4CCCC3)CC2)c1	.	?	.	.	?
Oc1ccccc1-c1nc(NC2CCCC2)c2ccccc2n1	.	.	.	.	.
OCCNc1nc2ccccc2nc1NCCO	.	.	.	.	.
O=[N+]([O-])c1ccccc1CN1CCN(S(=O)(=O)c2ccccc2)CC1	.	.	.	.	16µM
COc1cc(C(=O)N2CCc3c([nH]c4ccccc34)C2c2ccc(F)cc2)cc(OC)c1OC (configuration not stated)	.	/	.	/	/
CS(=O)(=O)N1CCc2cc(C(=O)Nc3ccc(Cl)c(C(F)(F)F)c3)ccc21	.	?	.	?	21µM
O=C(Nc1ccc(N2CCN(c3ncccc3C(F)(F)F)CC2)nc1)c1cccs1	?	?	.	34µM	21µM

Screening data as filed in PubChem BioAssay.
